VLA-4 inh = inhibition in human VLA-4 binding assay, primary screen, VLA-4 allosteric modulator project, MLPCN library, flow cytometry, VLA-4 expressing cells; ligand binding flow cytometry; inhibition, % (about 7 µM as worked out from the volumes in the protocol); AID 2557, 2010; 330,000 compounds, 0.2% hits; in the data active = inhibition above about 50%
Target sequence (P13612 whole entry, looked up): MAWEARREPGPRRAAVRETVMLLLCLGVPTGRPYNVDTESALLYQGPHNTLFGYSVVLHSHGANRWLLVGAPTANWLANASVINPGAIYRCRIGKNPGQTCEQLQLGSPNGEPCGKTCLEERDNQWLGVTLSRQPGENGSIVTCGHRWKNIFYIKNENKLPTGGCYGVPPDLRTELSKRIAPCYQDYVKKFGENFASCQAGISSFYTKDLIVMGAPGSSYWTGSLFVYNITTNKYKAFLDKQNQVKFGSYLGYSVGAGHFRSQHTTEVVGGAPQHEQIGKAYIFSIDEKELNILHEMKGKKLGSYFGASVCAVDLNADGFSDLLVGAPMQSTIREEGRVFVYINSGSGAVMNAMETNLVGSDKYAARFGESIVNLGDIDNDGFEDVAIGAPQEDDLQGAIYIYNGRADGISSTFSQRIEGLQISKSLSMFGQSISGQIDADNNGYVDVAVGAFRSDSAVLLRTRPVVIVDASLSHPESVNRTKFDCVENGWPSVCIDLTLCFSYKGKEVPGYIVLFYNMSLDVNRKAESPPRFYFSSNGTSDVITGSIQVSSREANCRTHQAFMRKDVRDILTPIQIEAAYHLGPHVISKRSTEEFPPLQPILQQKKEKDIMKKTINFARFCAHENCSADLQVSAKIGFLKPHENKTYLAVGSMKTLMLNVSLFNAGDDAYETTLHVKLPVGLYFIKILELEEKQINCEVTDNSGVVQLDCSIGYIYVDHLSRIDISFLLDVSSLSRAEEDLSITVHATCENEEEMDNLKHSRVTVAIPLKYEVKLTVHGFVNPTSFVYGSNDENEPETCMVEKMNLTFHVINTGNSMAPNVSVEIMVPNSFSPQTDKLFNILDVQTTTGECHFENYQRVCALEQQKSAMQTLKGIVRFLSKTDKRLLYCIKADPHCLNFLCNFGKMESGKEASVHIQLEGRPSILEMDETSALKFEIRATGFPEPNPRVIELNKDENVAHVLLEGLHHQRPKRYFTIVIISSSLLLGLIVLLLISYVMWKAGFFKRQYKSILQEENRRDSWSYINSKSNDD
RPL19A TOR yeast = RPL19A-GFP expression modulators in yeast, primary screen, cell-based, S. cerevisiae, multiplex flow cytometry, MLPCN; 330,000 compounds, 0.3% hits; S. cerevisiae RPL19A-GFP strain, 3 h; hits give low values; percent response vs DMSO, % at 10 µM;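 active = percent response vs DMSO below 50%; inconclusive = fewer than 70 events counted for the yeast strain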;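 note: median channel GFP fluorescence of the barcoded RPL19A-GFP strain; ratio of sample median GFP to plate DMSO average so 100% = DMSO; lower means less RPL19A-GFP as with rapamycin TOR inhibition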
AGP1-GFP MLPCN = modulators of AGP1-GFP expression in yeast TOR pathway, primary screen, cell-based, multiplex flow cytometry, S. cerevisiae, MLPCN library. 320,000 compounds, 0.02% hits. 3 h; GFP as percent of DMSO wells. GFP response vs DMSO, % at 10 µM;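 active = GFP response relative to DMSO above a set limit, near screen average plus 3 SD, cut at about 150% in these data; inconclusive = fewer than 70 cells counted for the yeast strain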;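 note: median GFP channel fluorescence of the gated AGP1 strain per well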
CIT2 TOR yeast = modulators of CIT2-GFP expression in yeast, primary screen, S. cerevisiae, GFP fusion, multiplex flow cytometry, MLPCN library; S. cerevisiae CIT2-GFP strain, 3 h; 100 means same as DMSO wells; GFP response vs DMSO, % at 10 µM; 320,000 compounds, 0.065% hits; AID 2029, 2009;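 active = GFP response relative to DMSO above a set limit, near the screen mean plus 3 SD, cut at about 150% in these data; inconclusive = Fewer than 70 cells measured for a yeast strain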;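 note: ratio of well median GFP fluorescence to mean of DMSO wells on the plate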
MEP2-GFP yeast = modulators of MEP2-GFP levels in yeast, primary screen, S. cerevisiae, multiplex flow cytometry, MLPCN library; GFP response vs DMSO, % at 10 µM; 330,000 compounds, 0.51% hits; S. cerevisiae MEP2-GFP strain, 3 h; 100% = DMSO control level; AID 2016, 2009;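 active = GFP response versus DMSO above a set limit, roughly screen mean plus 3 SD, cut at about 180% in these data; inconclusive = fewer than 70 cells counted for a yeast strain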;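 note: median GFP fluorescence of the barcode-gated MEP2-GFP cells per well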
LAP4 TOR yeast = modulators of LAP4-GFP expression in yeast, primary screen, S. cerevisiae, multiplex flow cytometry, MLPCN library. GFP response vs DMSO, % at 10 µM. 320,000 compounds, 0.34% hits. 3 h; median GFP as percent of DMSO wells;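 active = GFP response vs DMSO above a set limit, about the screen mean plus 3 SD, cut at about 150% in these data; inconclusive = under 70 cell events counted for the yeast strain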
LAP4 cherry2 = LAP4-GFP expression modulators in yeast, confirmation, cell-based, second cherry pick, flow cytometry; shares compounds with LAP4 TOR yeast; S. cerevisiae LAP4-GFP strain, 3 h; GFP response vs DMSO, % at 10 µM; 590 compounds, 20% hits; AID 2621, 2010;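 active = GFP signal as percent of the solvent control above about 150%, meaning raised reporter expression, limit read from the data; inconclusive = fewer than 70 cells counted in the well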;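 note: ratio of well median GFP fluorescence to plate DMSO mean so 100% = DMSO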
MEP2-GFP pick2 = modulators of MEP2-GFP levels in yeast, confirmation, S. cerevisiae, flow cytometry GFP, second cherry picks. shares compounds with LAP4 TOR yeast. S. cerevisiae MEP2-GFP strain, 3 h. GFP response vs DMSO, % at 10 µM. 590 compounds, 10% hits;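 active = GFP signal above 150% of the solvent control wells, that is a rise of more than half; inconclusive = fewer than 70 yeast cells counted in the well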;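 note: median channel GFP fluorescence of all gated yeast cells per well; ratio of median GFP to plate DMSO average so 100% = DMSO level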
RPL19A-GFP pick2 = RPL19A-GFP modulators in TOR pathway yeast, confirmation, cell-based, S. cerevisiae, flow cytometry, second cherry pick. shares compounds with LAP4 TOR yeast. GFP response vs DMSO, % at 10 µM. AID 2623, 2010. 590 compounds, 3% hits. S. cerevisiae RPL19A-GFP strain, 3 h; hits give low values; 100% means same as DMSO wells;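 active = under 65% GFP response relative to DMSO; inconclusive = yeast strain with under 70 measured events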;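 note: median GFP channel fluorescence per well over the all cells gate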
CIT2 GFP CP2 = modulators of CIT2-GFP expression in yeast, confirmation, flow cytometry, second cherry pick, single plex; S. cerevisiae CIT2-GFP strain, 3 h; DMSO control wells read 100%; 590 compounds, 8% hits; GFP response vs DMSO, % at 10 µM; AID 2624, 2010; shares compounds with LAP4 TOR yeast;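 active = GFP response vs DMSO above about 150%, limit read from the data; inconclusive = fewer than 70 events counted for a yeast strain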;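 note: median green fluorescence per well over all gated yeast cells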
AGP1-GFP pick2 = AGP1-GFP expression modulators, hit retest, confirmation, cell-based, flow cytometry, S. cerevisiae, cherry pick set 2. shares compounds with LAP4 TOR yeast. S. cerevisiae AGP1-GFP strain, 3 h. percent response vs DMSO, % at 10 µM. 590 tested, under 10 active. AID 2643, 2010;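 active = over 150 percent of DMSO response; inconclusive = yeast strain measured with under 70 events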;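 note: median GFP channel fluorescence over all cells without mother daughter split; sample median GFP divided by mean DMSO control so 100% equals DMSO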
s288c autofluor = compound autofluorescence in yeast s288c, dose response, artefact control for yeast TOR pathway GFP screen, s288c strain. shares compounds with LAP4 TOR yeast. 610 tested, under 10 active. S. cerevisiae s288c, 520 nm autofluorescence, flow cytometry, 3 h; hits give high values; zero means same as solvent-only cells. fluorescence change (kMESF span) at 33 µM;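 active = fluorescence span over the dose series, or activity score, above about 33, limit read from the data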
s288c autofl DR = autofluorescence of compounds in yeast s288c, dose response, artefact control for yeast TOR pathway GFP screen, primary hits, KU SAR, s288c parental. 110 tested, under 10 active. AID 488829, 2010. S. cerevisiae s288c parental, compound autofluorescence, flow cytometry, 3 h. shares compounds with LAP4 TOR yeast. fluorescence change (span) at 33 µM;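 active = fluorescence change span, or the activity score built from it, above 25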
TORC1 bypass = wild-type yeast growth inhibition sparing TORC1 bypass cells, mechanism study for yeast TOR pathway GFP screen, BY4741 wild type, TORC1 bypass strain. S. cerevisiae BY4741 spot growth rating, 48-72 h; hits give low values. growth rating (0-3) at 30 µM. shares compounds with LAP4 TOR yeast. 120 tested, under 10 active;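 active = growth rating at most 1 for wild type yeast while the TORC1 bypass strain still grows fully, rated 3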
An asterisk follows results filed as active; i = inactive; u = inconclusive; x = not tested or not shown; [ ] = remark or other dose. An excerpt weighted towards active compounds, which were near 1.1% of everything screened.

SMILES	VLA-4 inh	RPL19A TOR yeast	AGP1-GFP MLPCN	CIT2 TOR yeast	MEP2-GFP yeast	LAP4 TOR yeast	LAP4 cherry2	MEP2-GFP pick2	RPL19A-GFP pick2	CIT2 GFP CP2	AGP1-GFP pick2	s288c autofluor	others
Fc1ccc(Nc2nc(-c3cccnc3)cs2)cc1	21	59	74	92	149	102	100	102	102	100	97	x
O=C(NCCCn1ccnc1)c1ccc(F)cc1	2	98	95	93	100	102	x	x	x	x	x	x
CCOC(=O)c1ccc(NC(=O)Nc2ncc(Cl)cc2Cl)cc1	15	63	62	81	89	79	97	112	65	100	66	x
C/C(=N\NC(=O)c1ccc(C(C)(C)C)cc1)c1ccccn1	x	x	x	x	x	x	x	x	x	x	x	x	s288c autofl DR=0.52;TORC1 bypass=3
Cc1cc(Br)c2c(c1)/C(=C/C(=O)c1cccs1)C(=O)N2	10	82	87	x	90	112	x	x	x	x	x	-0.2
CCOc1ccccc1/C=c1\sc2ncnn2c1=O	4	97	66	68	87	275*	226*	112	108	110	89	0.91
Cc1oc2c(c1C(=O)O)C(=O)c1ccccc1C2=O	29	111	97	74	88	156*	133	133	110	117	119	x
Cn1nnnc1N=N/C(=N/Nc1ccccc1)c1ccccc1	-1	96	98	86	95	150*	x	x	x	x	x	x
CCN(CC)C(=S)SSC(=S)N(CC)CC	11	89	76	68	110	187*	181*	131	93	110	99	0.4
O=C(Nc1nc2ccccc2s1)c1cccc(S(=O)(=O)N2CCc3ccccc32)c1	-4	102	101	99	103	107	x	x	x	x	x	x
O=[N+]([O-])c1ccc(S(=O)(=O)c2cccc(C(F)(F)F)c2)nc1	25	70	x	x	102	x	x	x	x	x	x	0.81	s288c autofl DR=0.73;TORC1 bypass=3
COC(=O)c1cc(CNC(=O)Cc2ccsc2)ccc1OC	6	59	84	u	298*[may fluoresce violet]	97	x	x	x	x	x	x
CCOc1cc(C2C3=C(CCCC3=O)N(CC(=O)O)C3=C2C(=O)CCC3)ccc1OC	-3	94	86	88	88	78	x	x	x	x	x	x
O=C(NCCc1ccccc1)C(c1ccccc1)N(C(=O)c1csnn1)C1CC1 (centres undefined)	6	102	108	103	110	110	x	x	x	x	x	x
Cc1ccc(-n2ncc(C#N)c2/N=C/N2CCOCC2)cc1	-4	101	100	x	103	97	x	x	x	x	x	x
CCN1CCN(c2cc(C)c3cc(NC(=O)c4cccc(OC)c4)ccc3n2)CC1	2	60	49	90	154	100	102	96	101	118	99	x
COc1ccccc1C(=O)NNC(=S)NC(=O)c1ccco1	3	88	102	89	123	268*	335*	180*	110	138	117	3.8
OCCC#Cc1c(-c2ccsc2)sc2ccccc12	-11	86	88	96	99	159*	108	119	90	104	99	x
COc1ccc(N2C(=O)CC(Sc3ncn[nH]3)C2=O)c(OC)c1 (centres undefined)	25	96	97	103	88	124	x	x	x	x	x	0.61
CCC(C(=O)NC(CC(=O)O)c1ccc(Cl)cc1)c1ccccc1 (centres undefined)	14	103	79	u	103	96	x	x	x	x	x	x
CCC(C)[C@H](NC(=O)[C@@H]1CSC2c3ccccc3C(=O)N21)C(=O)NCc1ccco1 (some centres undefined)	3	101	94	101	126	97	x	x	x	x	x	x
COc1ccc(CNC(=O)COC(=O)c2ccc(S(=O)(=O)N3CCCCC3)cc2)cc1	9	105	101	117	109	94	x	x	x	x	x	x
COc1cccc(NC(=O)CNC(=O)Cn2cnc3sc(C)c(C)c3c2=O)c1	-6	97	98	98	102	99	x	x	x	x	x	x
CCOC(=O)CCS(=O)(=O)c1nc(-c2ccccc2)cc(C(F)(F)F)n1	27	90	130	99	145	185*	x	x	x	x	x	0.4	s288c autofl DR=0.24;TORC1 bypass=3
CCCCN(C)C1=CC2=CC(=C(C#N)C#N)CCC2CC1 (centres undefined)	i	126	123	207*	335*	190*	489*	821*	152	619*	133	x
